Active and inactive are the calls of the source. Rule as the data show it: active = log2 fold change growth below about -1.8; inactive = the rest.

The nature of the assay: anthelmintic activity against nematode growth – whole organism, log2 fold change (AID 1259336).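 Also: growth scored by imaging after five days at 20 °C.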 As to conditions: C. elegans growth, anthelmintic screen; active compounds read low.
Take `CC(=O)N1CCN(c2ccc(Oc3ccc(Cl)cc3O)cc2)CC1`: the log2 fold change growth is 0.423 (inactive).

Take `O=C(c1ccc(F)cc1)N(CCNc1ccccc1)c1ccccc1`: the log2 fold change growth is 0.348 (inactive).

As to `CN1CCCN([C@@H](c2ccccc2)c2ccc(Cl)cc2)CC1`, the log2 fold change growth was 0.517 (inactive).

For `Oc1c(I)cc(I)c2cccnc12`, the log2 fold change growth was 0.0616 (inactive).

Consider `CN1CCN(S(=O)(=O)c2ccc(-c3ccc4c(Nc5ncc(Cl)cn5)ccnc4c3)cc2)CC1`, for which the log2 fold change growth was 0.346 (inactive).

`C[C@H]1c2cccc(O)c2C(O)=C2C(=O)[C@]3(O)C(O)=C(C(N)=O)C(=O)[C@@H](N(C)C)[C@@H]3[C@@H](O)[C@@H]21`: the log2 fold change growth was 0.805 (inactive).

For `CN(C)c1cc(NC(=O)Nc2ccccc2)c2ccccc2n1`, the log2 fold change growth is 0.272 (inactive).

Consider `CS(=O)(=O)N1CCC(Cn2nc(Cc3cccc4ccccc34)c3c(N)ncnc32)CC1`, for which the log2 fold change growth was -0.695 (inactive).

Regarding `O=C(NC1CCCCC1)N1CCN(Cc2ccc3c(c2)OCO3)CC1`, the log2 fold change growth is -0.153 (inactive).

With `CC(C)(C)CN1C(=O)C(c2ccccc2)(c2ccccc2)N=C1N`, the log2 fold change growth is -5.48 (active).

With `COC(=O)C1=C(C)NC(C)=C(C(=O)OC(C)C)[C@H]1c1cccc2nonc12`, the log2 fold change growth was -2.22 (active).

Take `COc1cc(-c2cc(-c3ccc(S(C)(=O)=O)cc3)cnc2N)ccc1O`: the log2 fold change growth is -0.318 (inactive).

Regarding `COc1cccc(NC(=O)c2c(NC(=O)c3cccnc3)sc3c2CCC3)c1`, the log2 fold change growth was -1.12 (inactive).

Regarding `Cc1ccc(S(=O)(=O)n2cc(-c3ccnc(N)c3)c3cc(Br)cnc32)cc1`, the log2 fold change growth was -0.39 (inactive).

On to `CC1CCCN(C(=O)C(C)Nc2cc(Cl)ccc2N2CCOCC2)C1` (stereo not given), for which the log2 fold change growth was 0.538 (inactive).

Values taken from PubChem BioAssay AID1259336 (Sattelle Laboratory, UCL Respiratory, Division of Medicine, …, 2017).
